Bioassay records: PubChem BioAssay, National Center for Advancing Translational Sciences (NCATS)
A selection: hits, their analogues and other compounds. The true share with any hit is near 6.2%.
RORg inh = blocks mouse ROR gamma transcriptional activity; P51450; Drosophila S2 Gal4-RORgamma UAS-luciferase reporter, 20 h; Potency, µM (top dose mostly 53.6 µM), actives largely listed as inhibitors; hit rate 5.4% among 310,000; AID 2551; further: nearly all actives have a fitted effect of over 60% in size
Target sequence (P51450 whole entry, looked up, the tested form may be a part): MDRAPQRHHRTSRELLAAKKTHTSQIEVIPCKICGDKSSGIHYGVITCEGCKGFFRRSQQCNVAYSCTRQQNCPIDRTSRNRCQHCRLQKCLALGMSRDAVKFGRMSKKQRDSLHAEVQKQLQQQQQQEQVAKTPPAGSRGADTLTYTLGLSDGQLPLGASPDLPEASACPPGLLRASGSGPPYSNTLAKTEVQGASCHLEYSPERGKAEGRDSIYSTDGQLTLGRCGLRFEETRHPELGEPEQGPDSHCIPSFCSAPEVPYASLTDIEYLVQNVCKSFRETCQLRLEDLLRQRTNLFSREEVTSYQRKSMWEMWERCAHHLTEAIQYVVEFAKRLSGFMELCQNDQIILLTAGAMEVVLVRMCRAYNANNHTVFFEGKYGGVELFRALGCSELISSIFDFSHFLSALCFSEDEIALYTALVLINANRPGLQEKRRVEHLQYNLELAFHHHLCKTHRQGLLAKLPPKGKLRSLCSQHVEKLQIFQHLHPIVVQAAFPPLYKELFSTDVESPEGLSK
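In this cell-based reporter format, copper sulfate (700 uM final) drives Gal4–ROR gamma fusion expression from a metallothionein promoter in Drosophila Schneider cells; compounds preincubated 1 hr, reporter read after 20 hr at ambient temperature.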
VP16 counter = counter-screen for ROR gamma inhibitors: Gal4-VP16 reporter. Drosophila S2 Gal4-VP16 UAS-luciferase, luminescence, 20 h. Potency, µM (top dose mostly 53.6 µM), most hits filed as inhibitors. hit rate 3.5% among 310,000;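 further: Gal4-VP16 expression switched on by copper sulfate through the metallothionein promoter; nearly all actives have a fitted effect of over 50% in size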
Luc counter = blocks Kinase-Glo luciferase, a counter-screen artifact. Q27757. Kinase-Glo luciferase, ATP luminescence, 8 min. Potency, µM (titrated, usually from 38.3 µM), hits mostly inhibitors. hit rate 0.28% among 200,000; further: nearly all actives have a fitted effect of over 60% in size
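Inhibition of Kinase-Glo luciferase light generation was assessed at 10 uM ATP in pH 7.2 imidazole buffer, with luminescence measured after eight minutes at ambient temperature.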
Of the large screens only hits and unclear results are named; the others gave an inactive call. The call rests on the fitted dose curve; in most records, active means well fitted curve in the direction sought with a large enough effect; inconclusive means small, poorly fitted or top-dose-only effect, or another doubt; inactive means no such curve, though single readings can be large; an effect the other way counts as inactive or inconclusive.

COc1ccc(/C=N/NC(=O)c2cccc([N+](=O)[O-])c2)cc1OC	none
COCc1c(C(=O)N/N=C(/C)c2cccs2)nnn1-c1nonc1N	none (no result: Luc counter)
O=S1(=O)NCC23CCC(CC21)O3 (stereo unspecified)	none (no result: Luc counter)
CCOC(=O)Cc1cc(=O)n(-c2nc3ccccc3s2)[nH]1	none
COc1ccc(C(=O)NC(=S)Nc2cccc(NC(=O)c3ccco3)c2)cc1[N+](=O)[O-]	RORg inh 10µM, VP16 counter inconclusive
COc1ccc(-c2nn(-c3ccccc3)cc2C(=O)NC(=S)NNC(=O)c2ccncc2)cc1	RORg inh 6.3µM (no result: Luc counter)
COc1cccc(-c2n[nH]c3c2CCC3)c1	RORg inh inconclusive
CN1[C@H](Cc2ccccc2)C=C[C@]1(C)C(=O)NCC1CC1	none
O=C(N/N=C/c1ccccc1C(=O)O)c1ccc(COc2cccc3cccnc23)cc1	none
Cc1cc(=O)[nH]c(NCc2ccccc2)n1	none (no result: Luc counter)
COCCCNCC(O)C(F)(F)F (stereo unspecified)	none
CC(=O)NC1(NC(C)=O)CCN(C)CC1	none
O=c1[nH]cc(N=Cc2cc(Cl)cc(Cl)c2O)c(=O)[nH]1	RORg inh 11µM, VP16 counter 13µM (no result: Luc counter)
CNC(=S)NCCCc1ccccc1	RORg inh 16µM, VP16 counter inconclusive
O=C(NCCc1c[nH]c2ccccc12)Nc1ccccc1	none
Cc1cccc(CNc2ccnc(-c3ccccc3CN(C)C)n2)c1	none
CCN(CC)C(=O)Cn1cc(C(=O)C2CC2)c2ccccc21	none
C=CCNc1nc(Cl)nc(Nc2ccc([N+](=O)[O-])cc2)n1	none
O=C1CN2CCN(CC2)CC(=O)Nc2ccc(cc2)S(=O)(=O)c2ccc(cc2)NC(=O)CN2CCN(CC2)CC(=O)Nc2ccc(cc2)S(=O)(=O)c2ccc(cc2)N1	none (no result: RORg inh, VP16 counter)
COc1cccc(C2=CC(c3cccc(OC)c3OC(F)F)n3nnnc3N2)c1 (stereo unspecified)	none
COc1ccc(N2CC(O)=C(c3n(C)c4ccccc4[n+]3C)C2=N)cc1	none
C/C(=N/NC(=O)c1cc(-c2ccccc2)nc2c(Cl)cccc12)c1cccnc1	RORg inh 18µM, VP16 counter 11µM (no result: Luc counter)
O=C(NNC(=O)c1ccc2ccccc2c1O)c1cccs1	RORg inh 15.8µM, VP16 counter inconclusive (no result: Luc counter)
O=C(Nc1ccc(Cc2ccncc2)cc1)c1ccc(S(=O)(=O)N2CCCC2)cc1	RORg inh inconclusive, VP16 counter 11µM
Cc1ccc(NC(=O)/C=C2\NC(=O)CS2)cc1	RORg inh inconclusive (no result: Luc counter)
CC[Si](CC)(CC)O[C@H]([C@@H](C)COCOC)[C@@H](C)COCc1ccc(OC)cc1	none (no result: Luc counter)
CC(=O)N[C@H]1C(O[C@@H]2O[C@H](C[C@@H](O)[C@H]3O[C@@H](N4CCC(=O)NC4=O)[C@H](O)[C@@H]3O)[C@H](O)[C@H](O)[C@H]2NC(=O)/C=C/CCCCCCCCCCC(C)C)OC(CO)[C@@H](O)[C@@H]1O (stereo partly specified)	RORg inh inconclusive
O=C(NC(=S)Nc1ccc(S(=O)(=O)N2CCCCCC2)cc1)c1cccs1	RORg inh 2.82µM, VP16 counter 6.31µM
Cc1cccc(Nc2nc(-c3c(C)nc4ccccn34)cs2)c1	RORg inh 13µM, VP16 counter inconclusive
O=C(N/N=C\c1cn(-c2ccccc2)nc1-c1ccccc1)c1ccc2c(c1)OCO2	RORg inh 1.78µM, VP16 counter inconclusive
O=C(C[n+]1ccccc1)N/N=C/c1ccccc1F	none
CC(C)NC(=O)CCCOc1ccc(Cl)cc1Cl	none
CCOC(=O)CSc1nc2ccc(NC(=O)CSc3nnnn3Cc3ccccc3)cc2s1	none
O=C(N/N=C/c1cc2c(cc1Br)OCO2)c1cccnc1	none
Cc1[nH]n(S(=O)(=O)Cc2ccccc2)c(=O)c1N=Nc1ccccc1Cl	none
COCc1nnc(NC(=O)c2ccc(S(=O)(=O)N(C)C3CCCCC3)cc2)o1	RORg inh 1.6µM, VP16 counter 4.5µM
COC(=O)N1C2CC3(C)CC(=O)CC1(C)C3c1ccccc12 (stereo unspecified)	none (no result: RORg inh, VP16 counter)
Cc1ccc(NC(=O)[C@H](C)NC(=O)C2CCN(C(=O)[C@@H](NC(=O)OC(C)(C)C)C(C)C)CC2)cc1	none (no result: Luc counter)
COc1cccc(NC(=S)N(Cc2ccccn2)Cc2ccccc2Cl)c1	RORg inh 6.31µM, VP16 counter inconclusive
COc1ccc(NC(=S)Nc2ccccc2F)c(OC)c1	RORg inh 11µM
C=CCNC(=S)N/N=C(\C)c1ccc(OC)cc1	RORg inh 0.708µM, VP16 counter 1.12µM
O=[N+]([O-])c1ccc(NC(=S)NCCc2ccc(Cl)cc2)cc1	RORg inh 0.63µM, VP16 counter 3.5µM
O=C(Nc1ccc(Cl)cn1)c1ccc2[nH]c(=O)c(=O)[nH]c2c1	none (no result: Luc counter)
O=S(=O)(c1ccccc1)N1CCC2(CCN(Cc3ccncc3)CC2)CC1	none
S=c1nc(-c2ccccc2)[nH]n1-c1ccccc1	RORg inh 7.9µM, VP16 counter 11µM
COc1ccc(/C=N/NC(=O)c2cccc(NC(C)=O)c2)c(OC)c1	none
Nn1c(SCC(=O)NCCCc2ccccc2)nnc1-c1cccnc1	none (no result: Luc counter)
COc1c2c(nc3occc13)C(CC=C(C)C)(OC)C(OC(C)=O)CC2 (stereo unspecified)	none
CC(C)(C)C(=O)N(Cc1nc2ccccc2c(=O)[nH]1)Cc1cccs1	RORg inh inconclusive
C/C(=N\NC(=O)c1ccc(CN2CCc3ccccc3C2)cc1)c1ccccc1O	RORg inh 0.89µM, VP16 counter 2.5µM
CCC(C)CCCCC(=O)N[C@@H](CCN)C(=O)N[C@H](C(=O)N[C@@H](CCN)C(=O)N[C@H]1CCNC(=O)C([C@@H](C)O)NC(=O)[C@@H](CCN)NC(=O)[C@H](CCN)NC(=O)[C@H](CC(C)C)NC(=O)[C@@H](CC(C)C)NC(=O)[C@H](CCN)NC1=O)[C@@H](C)O (stereo partly specified)	none
Cc1ccc(NC(=O)C(=O)NCCN2CCN(S(=O)(=O)c3ccccc3)CC2)cc1C	none
Cc1ccc(CN2CCN(CC(=O)NCc3ccc(Cl)cc3)C2=O)cc1	none
Cc1ccc([N+](=O)[O-])c(C(=O)N/N=C/c2cccs2)c1	RORg inh 1.41µM, VP16 counter 1.26µM (no result: Luc counter)
CCCCN(C)CCC(=O)Nc1ccc2c(c1)CCC2	RORg inh inconclusive
NC(=O)OC[C@@H]1[C@H](NC(=O)/C(=N/OCC(=O)O)c2csc(N)n2)C(=O)N1S(=O)(=O)O	none (no result: Luc counter)
COC(=O)c1ccc2c(=O)[nH]c(CCl)nc2c1	RORg inh 13µM
COCCNC(=S)N1CCN(c2nc(-c3ccccc3)cs2)CC1	none (no result: Luc counter)
C/C(=N\NC(=O)c1nnn(-c2nonc2N)c1-c1ccc2c(c1)OCO2)c1ccccc1	none (no result: Luc counter)
c1cncc(-c2nccc(-n3ccnc3)n2)c1	none
Cc1ccccc1-c1nnc(SCCC(=O)N2CCOCC2)o1	none
Cc1ccc(-c2ccc(/C=N/n3cnnc3)o2)cc1	none (no result: Luc counter)
COc1ccc2c(Cl)c(C(=O)NN)sc2c1	RORg inh 11µM, VP16 counter inconclusive
COc1cccc(/C=N/NC(=O)C(=O)N/N=C/c2cccc(OC)c2OC)c1OC	none
C/C(=N\NC(=S)Nc1c(C)cccc1C)c1ccc(OC(F)F)cc1	RORg inh 3.2µM, VP16 counter 5.6µM
CC(C)C[C@H](NC(=O)N1CCn2c1nc1ccccc12)C(=O)N1CCCCC1	none (no result: Luc counter)
Cc1ccc(SCCNC(=S)Nc2ccc(C)cc2C)cc1	RORg inh 3.5µM, VP16 counter 7.9µM
CCc1nnc(NC(=O)CSc2nc(N)c(NC(=O)c3ccc(OC)cc3)c(=O)[nH]2)s1	RORg inh inconclusive (no result: Luc counter)
Cc1ccc(S(=O)(=O)NC2CC(C)(C)NC(C)(C)C2)cc1	none (no result: Luc counter)
